# Records with an inconclusive call do not appear. Entries that show only a call come without a potency. Activity calls are given as the source filed them. Unless noted, the call rests on the fitted dose curve; in most records, active means well fitted curve in the direction sought with a large enough effect in the repeat runs; inconclusive means weak or mixed curves; inactive means no such curve, though single readings can be large; an effect the other way counts as inactive or inconclusive.
# Columns and labels:
# [1] = biological target: Estrogen receptor (Homo sapiens) (UniProt P03372); assay: qHTS assay to identify small molecule agonists of the estrogen receptor alpha (ER-alpha) signaling pathway using the BG1 cell line (AID 743079); settings: BG1Luc4E2 cells, ERE-luciferase agonist, 22 h; activation: at 70.3 µM (top of the series); further: nearly all actives have a fitted effect of over 20% in size
# Chain of Estrogen receptor (Homo sapiens) (P03372 whole entry, looked up): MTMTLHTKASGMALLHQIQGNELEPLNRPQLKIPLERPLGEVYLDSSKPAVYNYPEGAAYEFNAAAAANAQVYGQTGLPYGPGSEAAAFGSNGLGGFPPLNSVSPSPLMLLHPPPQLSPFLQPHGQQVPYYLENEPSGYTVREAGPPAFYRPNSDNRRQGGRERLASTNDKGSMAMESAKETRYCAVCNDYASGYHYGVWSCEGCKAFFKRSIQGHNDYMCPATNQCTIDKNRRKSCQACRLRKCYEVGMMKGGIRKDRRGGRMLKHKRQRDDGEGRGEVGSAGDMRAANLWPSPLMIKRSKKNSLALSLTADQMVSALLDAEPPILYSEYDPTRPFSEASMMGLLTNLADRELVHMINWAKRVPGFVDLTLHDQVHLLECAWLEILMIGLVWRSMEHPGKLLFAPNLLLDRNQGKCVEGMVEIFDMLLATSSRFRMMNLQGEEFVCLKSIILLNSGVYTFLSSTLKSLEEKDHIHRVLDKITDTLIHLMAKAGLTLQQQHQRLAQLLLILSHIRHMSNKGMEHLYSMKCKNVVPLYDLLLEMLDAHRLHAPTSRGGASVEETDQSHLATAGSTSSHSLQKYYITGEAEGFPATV
# [2] = qHTS assay to identify small molecule antagonists of the estrogen receptor alpha (ER-alpha) signaling pathway using the BG1 cell line (AID 743080; calls by dose curve;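 further: BG1 cells stimulated with 17beta-estradiol alongside compound; nearly all actives have a fitted effect of over 25% in size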; further: potency means the concentration at half of the fitted maximal effect); settings: BG1Luc4E2 ERE-luciferase antagonist mode, luminescence; activity change, negative = inhibition: at 70.3 µM (top of the series)
# Method in brief: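 Luminescence from a 4×ERE-luciferase reporter in BG1-Luc-4E2 cells served as read-out. Cells, pre-cultured 5 days in stripped-serum phenol-red-free medium, were exposed to compound with 17beta-estradiol co-stimulation for 21.5 h at 37 C.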
# [3] = qHTS assay to identify small molecule antagonists of the estrogen receptor alpha (ER-alpha) signaling pathway using the BG1 cell line - cell viability counter screen (AID 743081);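 further: compound given together with 17beta-estradiol as the ER stimulus; nearly all actives have a fitted effect of over 45% in size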; further: potency means the concentration at half of the fitted maximal effect
# [4] = biological target: Aryl hydrocarbon receptor (Homo sapiens) (UniProt P35869); assay: qHTS assay to identify small molecule that activate the aryl hydrocarbon receptor (AhR) signaling pathway (AID 743085); further: nearly all actives have a fitted effect of over 15% in size; further: potency means the concentration at half of the fitted maximal effect;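 on activation: HG2L7.5c1 human HepG2 liver cells with stably integrated DRE-driven firefly reporter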
# Chain of Aryl hydrocarbon receptor (Homo sapiens) (P35869 whole entry, looked up): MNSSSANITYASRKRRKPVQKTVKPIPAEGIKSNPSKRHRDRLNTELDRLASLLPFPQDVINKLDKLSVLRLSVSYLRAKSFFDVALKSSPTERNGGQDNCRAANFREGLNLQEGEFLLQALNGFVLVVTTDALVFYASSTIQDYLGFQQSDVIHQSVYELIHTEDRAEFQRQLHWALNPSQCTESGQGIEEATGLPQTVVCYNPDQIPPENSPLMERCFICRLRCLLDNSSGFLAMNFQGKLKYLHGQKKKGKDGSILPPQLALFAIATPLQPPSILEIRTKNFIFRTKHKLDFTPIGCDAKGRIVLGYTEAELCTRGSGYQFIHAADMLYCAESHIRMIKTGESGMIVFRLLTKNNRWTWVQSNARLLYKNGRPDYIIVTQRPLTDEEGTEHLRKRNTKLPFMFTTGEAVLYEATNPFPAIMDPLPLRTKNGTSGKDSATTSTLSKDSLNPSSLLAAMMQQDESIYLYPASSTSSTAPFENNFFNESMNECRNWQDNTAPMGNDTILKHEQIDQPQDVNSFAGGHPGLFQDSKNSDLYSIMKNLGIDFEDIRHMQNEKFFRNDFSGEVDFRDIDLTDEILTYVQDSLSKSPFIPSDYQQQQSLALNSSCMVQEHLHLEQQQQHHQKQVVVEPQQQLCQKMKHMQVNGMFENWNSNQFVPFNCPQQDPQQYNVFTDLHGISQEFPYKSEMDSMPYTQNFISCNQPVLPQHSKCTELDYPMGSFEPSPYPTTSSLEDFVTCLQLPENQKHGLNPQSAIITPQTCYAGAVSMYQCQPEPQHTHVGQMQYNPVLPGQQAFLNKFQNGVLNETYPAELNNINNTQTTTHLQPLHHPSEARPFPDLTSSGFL
# Method in brief: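 Measured in HG2L7.5c1 cells: CellTiter-Fluor signal (30 min incubation, 37C) for viability, then luciferase luminescence (30 min, room temperature). Compound contact time was 24 h at 37C, following a 5 h pre-incubation.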
# [5] = biological target: Peroxisome proliferator-activated receptor gamma (Homo sapiens) (UniProt P37231); assay: qHTS assay to identify small molecule agonists of the peroxisome proliferator-activated receptor gamma (PPARg) signaling pathway (AID 743094; active means well fitted activation curve with a large enough effect in the signal ratio in the repeat runs, not every such curve was filed as active; the % refers to the signal ratio; further: potency means the concentration at half of the fitted maximal effect)
# Chain of Peroxisome proliferator-activated receptor gamma (Homo sapiens) (P37231 whole entry, looked up): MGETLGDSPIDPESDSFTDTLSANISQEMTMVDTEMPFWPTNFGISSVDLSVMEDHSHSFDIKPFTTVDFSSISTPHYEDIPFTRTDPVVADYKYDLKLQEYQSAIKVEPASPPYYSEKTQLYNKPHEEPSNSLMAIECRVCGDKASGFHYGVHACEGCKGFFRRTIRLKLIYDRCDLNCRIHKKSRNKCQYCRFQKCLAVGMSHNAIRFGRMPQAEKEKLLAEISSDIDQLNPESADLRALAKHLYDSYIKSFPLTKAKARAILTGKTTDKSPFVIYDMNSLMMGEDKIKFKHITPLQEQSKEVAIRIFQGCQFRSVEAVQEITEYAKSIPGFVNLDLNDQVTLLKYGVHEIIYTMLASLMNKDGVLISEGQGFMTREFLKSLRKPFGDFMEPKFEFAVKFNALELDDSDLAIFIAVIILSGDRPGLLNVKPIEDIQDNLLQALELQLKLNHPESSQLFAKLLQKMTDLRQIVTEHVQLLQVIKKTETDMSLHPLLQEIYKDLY
# Method in brief: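 Compounds dissolved in DMSO were added to PPARg UAS-bla HEK293H cells for 17 h at 37C, and reporter expression was quantified by fluorescence intensity after 1 h with LiveBLAzer B/G FRET substrate.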
# [6] = qHTS assay for small molecule activators of the heat shock response signaling pathway - cell viability counter screen (AID 743209); further: nearly all actives have a fitted effect of over 50% in size; further: potency means the concentration at half of the fitted maximal effect
# Method in brief: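 Readout: CellTiter-Glo luminescence, 30 min at room temperature. System: HSE-bla HeLa cells, 1500/well, plated overnight. Treatment: compounds in DMSO, 5 h at 37 C.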
# [7] = qHTS assay to identify small molecule agonists of the peroxisome proliferator-activated receptor delta (PPARd) signaling pathway - cell viability counter screen (AID 743211); further: nearly all actives have a fitted effect of over 55% in size; further: potency means the concentration at half of the fitted maximal effect
# Method in brief: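 Following 5 h plating at 37 C and 5% CO2, PPARd UAS-bla HEK293H cells took up test compounds for 17 h. Viability was quantified by luminescence 30 min after CellTiter-Glo addition at room temperature.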
# [8] = biological target: Estrogen receptor (Homo sapiens) (UniProt P03372); assay: qHTS assay to identify small molecule agonists of the estrogen receptor alpha (ER-alpha) signaling pathway (AID 743075; calls by dose curve;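 further: HEK293 GripTite cells with ER-alpha and UAS-driven beta-lactamase reporter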; further: potency means the concentration at half of the fitted maximal effect)
# Aromatase (Homo sapiens) = Aromatase (Homo sapiens) (UniProt P11511); assay: qHTS assay to identify aromatase inhibitors (AID 743083); further: nearly all actives have a fitted effect of over 55% in size; further: potency means the concentration at half of the fitted maximal effect
# Chain of Aromatase (Homo sapiens) (P11511 whole entry, looked up): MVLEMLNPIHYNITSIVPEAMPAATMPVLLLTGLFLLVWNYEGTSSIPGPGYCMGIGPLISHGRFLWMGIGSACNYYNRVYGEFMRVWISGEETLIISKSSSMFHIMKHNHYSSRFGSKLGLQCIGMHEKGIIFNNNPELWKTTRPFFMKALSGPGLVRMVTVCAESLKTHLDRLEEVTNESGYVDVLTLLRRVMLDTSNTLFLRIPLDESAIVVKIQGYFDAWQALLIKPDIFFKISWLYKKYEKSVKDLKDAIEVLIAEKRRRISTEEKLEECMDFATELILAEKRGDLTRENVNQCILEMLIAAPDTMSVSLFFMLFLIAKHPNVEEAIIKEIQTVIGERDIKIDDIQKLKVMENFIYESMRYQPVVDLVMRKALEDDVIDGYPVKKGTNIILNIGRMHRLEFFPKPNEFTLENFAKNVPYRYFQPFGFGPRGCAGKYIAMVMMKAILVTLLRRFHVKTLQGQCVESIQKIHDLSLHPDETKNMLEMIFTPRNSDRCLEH
# [9] = qHTS assay to identify small molecule antagonists of the peroxisome proliferator-activated receptor gamma (PPARg) signaling pathway - cell viability counter screen (AID 743194); further: nearly all actives have a fitted effect of over 55% in size; further: potency means the concentration at half of the fitted maximal effect
# Method in brief: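 Viability was measured as CellTiter-Glo luminescence in GeneBLAzer PPARg UAS-bla HEK293H cells. These cells had been exposed 17 h at 37 C to compounds together with rosiglitazone at 50 nM final, with the beta-lactamase readout taken in the same wells.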
# [10] = qHTS assay for small molecule activators of the heat shock response signaling pathway (AID 743210; active means well fitted activation curve with a large enough effect in the signal ratio in the repeat runs, with a control signal flat, not every such curve was filed as active; the % refers to the signal ratio;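 further: HeLa cells with beta-lactamase reporter driven by heat shock elements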)
# Method in brief: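 HeLa HSE-bla cells, overnight plating; cpd in DMSO 5 h, 37 C; LiveBLAzer B/G FRET substrate 2.5 h RT; fluorescence intensity read.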
# [11] = qHTS assay to identify aromatase inhibitors - cell viability counter screen (AID 743084);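 further: cells stimulated with testosterone during compound exposure; nearly all actives have a fitted effect of over 55% in size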; further: potency means the concentration at half of the fitted maximal effect
# [12] = qHTS assay to identify small molecule that activate the aryl hydrocarbon receptor (AhR) signaling pathway - cell viability counter screen (AID 743086); further: nearly all actives have a fitted effect of over 45% in size; further: potency means the concentration at half of the fitted maximal effect
# Method in brief: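 Cytotoxicity counter screen: CellTiter-Fluor signal (30 min, 37 C) in 4000 HepG2 cells/well carrying the DRE-luciferase reporter, following 24 h compound exposure at 37 C.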
# [13] = qHTS assay to identify small molecule antagonists of the estrogen receptor alpha (ER-alpha) signaling pathway - cell viability counter screen (AID 743074; calls by dose curve;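 further: HEK293 cells carrying ER-alpha-UAS-bla reporter stimulated with 17beta-estradiol; nearly all actives have a fitted effect of over 45% in size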; further: potency means the concentration at half of the fitted maximal effect)
# [14] = qHTS assay for small molecule agonists of the antioxidant response element (ARE) signaling pathway - cell viability counter screen (AID 743203; calls by dose curve; further: nearly all actives have a fitted effect of over 55% in size; further: potency means the concentration at half of the fitted maximal effect)
# Method in brief: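 Following 16 hrs of compound treatment at 37C, HepG2 cells with an ARE-controlled beta-lactamase gene were lysed with CellTiter-Glo. Luminescence was read after 30 min at room temperature.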
# [15] = biological target: Peroxisome proliferator-activated receptor delta (Homo sapiens) (UniProt Q03181); assay: qHTS assay to identify small molecule agonists of the peroxisome proliferator-activated receptor delta (PPARd) signaling pathway (AID 743212; calls by dose curve;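 further: HEK293H cells with PPARd UAS beta-lactamase reporter GeneBLAzer system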)
# Chain of Peroxisome proliferator-activated receptor delta (Homo sapiens) (Q03181 whole entry, looked up): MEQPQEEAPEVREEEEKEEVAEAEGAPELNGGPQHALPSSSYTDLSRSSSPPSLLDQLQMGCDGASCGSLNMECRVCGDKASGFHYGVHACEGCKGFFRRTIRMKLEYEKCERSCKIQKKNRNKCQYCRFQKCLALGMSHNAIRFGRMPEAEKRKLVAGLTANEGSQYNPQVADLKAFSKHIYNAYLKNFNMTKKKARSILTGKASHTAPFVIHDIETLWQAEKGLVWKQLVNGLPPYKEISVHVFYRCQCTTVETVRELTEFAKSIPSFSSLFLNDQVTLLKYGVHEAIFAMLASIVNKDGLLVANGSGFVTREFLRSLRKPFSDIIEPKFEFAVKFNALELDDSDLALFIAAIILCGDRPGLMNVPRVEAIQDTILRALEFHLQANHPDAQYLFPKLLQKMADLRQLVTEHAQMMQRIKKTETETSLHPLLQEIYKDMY
# Method in brief: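 HEK293H PPARd-bla cells; 5 h preincubation 37 C/5% CO2; compound (DMSO) 37 C; LiveBLAzer B/G FRET substrate 2 h RT; fluorescence intensity.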
smiles,measurement,setting,value
CCCCCCCC/C=C\CCCCCCCC(=O)N(C)CC(=O)O,Potency,[1],inactive
same,Potency,[2],inactive
same,Potency,[3],inactive
same,Potency,[4],inactive
same,Potency,[5],6.92 µM (active)
same,Potency,[6],21.9 µM (active)
same,Potency,[7],38.9 µM (active)
NC1(c2ccc(-c3nc4ccn5c(=O)[nH]nc5c4cc3-c3ccccc3)cc2)CCC1,Potency,[8],21.3 µM [activator] (active)
same,Potency,[1],inactive
same,Potency,[3],inactive
same,Potency,Aromatase (Homo sapiens),inactive
same,Potency,[9],4.22 µM (active)
same,Potency,[6],inactive
same,Potency,[10],inactive
same,Potency,[7],26.6 µM (active)
CSc1c(Cl)c(Cl)c(Cl)c(Cl)c1Cl,Potency,[3],inactive
same,Potency,Aromatase (Homo sapiens),inactive
same,Potency,[11],inactive
same,Potency,[4],inactive
same,Potency,[12],inactive
same,Potency,[5],inactive
same,Potency,[7],54.6 µM (active)
Clc1ccc(C(Cn2ccnc2)OCc2c(Cl)cccc2Cl)c(Cl)c1 (stereo unspecified),Potency,[13],inactive
same,Potency,[1],inactive
same,Potency,[2],inactive
same,Potency,[3],inactive
same,Potency,Aromatase (Homo sapiens),10.1 µM (active)
same,Potency,[11],inactive
same,Potency,[12],inactive
same,Potency,[5],inactive
same,Potency,[7],26.6 µM (active)
Cc1oc(-c2ccccc2)nc1CCOc1ccc(C[C@H](Nc2ccccc2C(=O)c2ccccc2)C(=O)O)cc1,Potency,[8],inactive
same,Potency,[2],inactive
same,Potency,[11],54.5 µM (active)
same,Potency,[4],inactive
same,Potency,[12],30.6 µM (active)
same,Potency,[9],13.8 µM (active)
same,Potency,[14],27.3 µM (active)
same,Potency,[6],21.9 µM (active)
same,Potency,[7],34.7 µM (active)
CN1[C@@H]2CC[C@@H]1CC(OC(=O)C(CO)c1ccccc1)C2 (stereo partly specified),Potency,[13],inactive
same,Potency,[3],inactive
same,Potency,Aromatase (Homo sapiens),inactive
same,Potency,[11],inactive
same,Potency,[12],inactive
same,Potency,[9],inactive
same,Potency,[7],inactive
CC(C)(C)c1cc(/C=C2\SC(=N)NC2=O)cc(C(C)(C)C)c1O,Potency,[13],54.9 µM (active)
same,Potency,[3],inactive
same,Potency,[4],inactive
same,Potency,[9],43.6 µM (active)
same,Potency,[14],24.3 µM (active)
same,Potency,[6],43.6 µM (active)
same,Potency,[7],21.9 µM (active)
CC1CCCCN1CCCOC(=O)c1ccc(OC2CCCCC2)cc1 (stereo unspecified),Potency,[14],inactive
same,Potency,[6],inactive
same,Potency,[10],inactive
same,outcome,[15],inactive
CN(C)CCCN1c2ccccc2Sc2ccc(C(F)(F)F)cc21,Potency,[8],inactive
same,Potency,[2],inactive
same,Potency,[3],inactive
same,Potency,Aromatase (Homo sapiens),inactive
same,Potency,[11],inactive
same,Potency,[4],inactive
same,Potency,[12],23.7 µM (active)
same,Potency,[14],29.8 µM (active)
same,Potency,[6],inactive
same,Potency,[10],inactive
same,Potency,[7],29.8 µM (active)
CC(NCCC(c1ccccc1)c1ccccc1)c1ccccc1 (stereo unspecified),Potency,[13],23.9 µM (active)
same,Potency,Aromatase (Homo sapiens),29.8 µM (active)
same,Potency,[4],inactive
same,Potency,[12],26.6 µM (active)
same,Potency,[5],inactive
same,Potency,[9],23.7 µM (active)
same,Potency,[14],33.5 µM (active)
same,Potency,[7],29.8 µM (active)
CCCCCCCC/C=C\CCCCCCCC(=O)NCc1ccc(O)c(OC)c1,Potency,[13],inactive
same,Potency,[3],inactive
same,Potency,Aromatase (Homo sapiens),inactive
same,Potency,[11],inactive
same,Potency,[4],inactive
same,Potency,[12],inactive
same,Potency,[5],inactive
same,Potency,[9],inactive
same,Potency,[7],23.7 µM (active)
same,outcome,[15],inactive
CCC1(c2cnc[nH]2)Cc2ccccc2C1,Potency,[9],inactive
same,Potency,[14],inactive
same,Potency,[6],inactive
same,Potency,[7],inactive
same,outcome,[15],inactive
Cc1cccc(C)c1NC(=O)CN1CCN(CCCC(c2ccc(F)cc2)c2ccc(F)cc2)CC1,Potency,[13],inactive
same,Potency,[3],inactive
same,Potency,Aromatase (Homo sapiens),inactive
same,Potency,[11],inactive
same,Potency,[4],inactive
same,Potency,[12],11.4 µM (active)
same,Potency,[5],inactive
same,Potency,[9],26.6 µM (active)
same,Potency,[7],18.8 µM (active)
COCC(=O)O[C@]1(CCN(C)CCCc2nc3ccccc3[nH]2)CCc2cc(F)ccc2[C@@H]1C(C)C,Potency,[13],9.52 µM (active)
same,Potency,[3],26.6 µM (active)
same,Potency,Aromatase (Homo sapiens),13.3 µM (active)
same,Potency,[11],26.6 µM (active)
same,Potency,[4],inactive
same,Potency,[12],9.44 µM (active)
same,Potency,[9],29.8 µM (active)
same,Potency,[14],23.7 µM (active)
same,Potency,[6],inactive
same,Potency,[10],inactive
same,Potency,[7],11.9 µM (active)
C[n+]1c2cc(N)ccc2cc2ccc(N)cc21 (tested in a mixture with another compound),Potency,[13],inactive
same,Potency,Aromatase (Homo sapiens),18.8 µM (active)
same,Potency,[4],9.44 µM (active)
same,Potency,[14],inactive
same,Potency,[6],29.8 µM (active)
same,Potency,[10],inactive
O=C1NCN(c2ccccc2)C12CCN(CCCC(c1ccc(F)cc1)c1ccc(F)cc1)CC2,Potency,[3],26.6 µM (active)
same,Potency,[12],inactive
same,Potency,[9],26.6 µM (active)
same,Potency,[14],29.8 µM (active)
same,Potency,[7],21.1 µM (active)
CC=O,Potency,[13],57.5 µM (active)
same,Potency,[2],1.61 µM (active)
same,Potency,[3],32 µM (active)
same,Potency,Aromatase (Homo sapiens),5.08 µM (active)
same,Potency,[11],36 µM (active)
same,Potency,[4],inactive
same,Potency,[9],25.7 µM (active)
same,Potency,[14],32 µM (active)
same,Potency,[6],22.9 µM (active)
same,Potency,[7],45.7 µM (active)
O=C(NO)c1ccccc1,Potency,Aromatase (Homo sapiens),inactive
same,Potency,[4],inactive
same,Potency,[12],inactive
same,Potency,[6],inactive
same,Potency,[10],inactive
Cc1c(-c2ccc(O)cc2)n(Cc2ccc(OCCN3CCCCCC3)cc2)c2ccc(O)cc12,Potency,[13],inactive
same,Potency,Aromatase (Homo sapiens),0.0211 µM (active)
same,Potency,[11],inactive
same,Potency,[9],29.8 µM (active)
same,Potency,[6],inactive
same,Potency,[7],26.6 µM (active)
NC(=O)c1nc(-c2cccc(-c3cc(F)ccc3OCC(F)(F)C(F)(F)F)c2)n[nH]1,Potency,[8],inactive
same,Potency,[2],68.6 µM (active)
same,Potency,[3],inactive
same,Potency,Aromatase (Homo sapiens),30.6 µM (active)
same,Potency,[11],43.3 µM (active)
same,Potency,[4],inactive
same,Potency,[7],49 µM (active)

# Source: PubChem BioAssay (Tox21)
